The source made the active and inactive calls.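 The calls were made as follows: active = a thermal shift above zero, meaning the compound raised the protein's melting temperature; inactive = the rest.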
The molecules below were run against Luciferin 4-monooxygenase (Photinus pyralis) (UniProt P08659) (assay: Thermal Shift Assay for Inhibitors of FLuc (Firefly Luciferase, Photinus pyralis) in Absence of ATP). Conditions: purified FLuc, SYPRO Orange thermal shift, no ATP; at 200 µM; active compounds read high.
Sequence of Luciferin 4-monooxygenase (Photinus pyralis) (P08659 whole entry, looked up): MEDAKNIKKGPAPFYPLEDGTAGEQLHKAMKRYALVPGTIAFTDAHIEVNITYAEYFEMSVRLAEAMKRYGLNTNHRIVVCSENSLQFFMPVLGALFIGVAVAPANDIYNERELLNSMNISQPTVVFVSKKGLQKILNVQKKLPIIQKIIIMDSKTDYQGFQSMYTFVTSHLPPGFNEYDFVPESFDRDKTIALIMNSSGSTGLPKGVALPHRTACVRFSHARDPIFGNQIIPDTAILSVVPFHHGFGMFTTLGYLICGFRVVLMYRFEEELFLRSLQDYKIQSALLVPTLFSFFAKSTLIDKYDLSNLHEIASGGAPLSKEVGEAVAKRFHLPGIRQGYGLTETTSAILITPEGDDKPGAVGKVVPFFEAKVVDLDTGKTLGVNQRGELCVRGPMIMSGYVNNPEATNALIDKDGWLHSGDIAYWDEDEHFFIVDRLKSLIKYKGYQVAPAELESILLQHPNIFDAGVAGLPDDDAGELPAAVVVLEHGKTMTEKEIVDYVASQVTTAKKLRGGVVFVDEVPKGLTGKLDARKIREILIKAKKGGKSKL
From the text: Firefly (Photinus pyralis) luciferase (FLuc) is widely used as a reporter in biological assays. […] In order to determine if FLuc thermal stabilization parallels inhibitor potency, a fluorescence-based thermal denaturation assay was developed in this present study. An environmentally sensitive fluorescence dye, SYPRO Orange (Invitrogen, presently Life Technologies) was utilized to monitor the fluorescence change as a function of temperature. The dye preferentially binds to the hydrophobic regions of the protein, and its high signal-to-noise ratio, large Stokes shift and high excitation wavelength make it ideal for thermal shift application. In this assay, the melting temperature (Tm) (the inflection point of the protein melt transition) was assessed for each sample tested. Differences in the Tm between controls and compound-containing samples were determined (the thermal shift or delta Tm), and compounds were ranked by the degree of their thermal shift at the top concentration (200 uM). […] FLuc catalyzes light production in bioluminescent organisms. The reaction requires luciferin, ATP and O2 as substrate, and it includes the formation of a luciferyl-AMP intermediate and the subsequent production of light, AMP, oxyluciferin and CO2. In this study, PTC124 and analogues were evaluated for their potential to stabilize FLuc in the absence and presence of ATP. This particular BioAssay is in the absence of ATP. See related BioAssay "Thermal Shift Assay for Inhibitors of FLuc (Firefly Luciferase, Photinus pyralis) in the Presence of ATP" See [6] for more details on this assay and related studies. Welch, et al. PTC124 targets genetic disorders caused by nonsense mutations. Nature 447 (2007) 87-91. D.S. Auld, N. Thorne, W.F. Maguire, and J. Inglese, Mechanism of PTC124 activity in cell-based luciferase assays of nonsense codon suppression. […]
Assay Protocol: 1.8 uM FLuc was tested in Tris-acetate buffer (pH 7.6) or phosphate buffer saline (pH 7.4). […] Fluorescence intensity changes (Ex 490/Em 575 nm) were monitored with a charge-coupled device (CCD) camera. […]

Thermal shift (delta Tm), active:
NC(=O)c1cccc(-c2noc(-c3ccccc3F)n2)c1 2.84 °C
Nc1ncnc2c1ncn2[C@@H]1O[C@H](COP(=O)(O)OC(=O)c2cccc(-c3noc(-c4ccccc4F)n3)c2)[C@@H](O)[C@H]1O 28.3 °C
O=C(O)c1ccc(-c2noc(-c3ccccc3F)n2)cc1 5.87 °C
